From PubChem BioAssay
The list is not random: actives were taken first. Their share in the collection is about 0.96%.
V-ATPase pHluor = regulators of yeast V-ATPase proton transport; S. cerevisiae, pHLuorin cytosolic pH fluorescence; AID 504577; response, % at 10 µM; 0.37% of 350,000 active; in the data active = response mostly above about 7.3%, no sharp cut-off; inactive = mostly below about 5.4%; note: actives read high
HDAC3 inhib = human HDAC3 inhibition; 0.15% of 320,000 active; recombinant HDAC3, fluorogenic peptide/trypsin coupled, fluorescence; inhibition, % at 8.3 µM; AID 2718; in the data active = inhibition above about 26%, passing the limit was not always enough; inconclusive = no clear call, values can overlap the other calls
Rtt109 HAT inh = inhibitors of Candida albicans Rtt109/Vps75 histone acetyltransferase. inhibition, % at 34.9 µM. purified Rtt109/Vps75, ThioGlo CoA-SH fluorescence, 4 h. Q5AAJ8. 0.16% of 330,000 active. AID 540336;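 active = inhibition of at least 50% in every replicate; inconclusive = best replicate reaches 50% inhibition but some replicates fall short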
MIN6 prolif = MIN6 beta-cell proliferation induction; MIN6 cells proliferation, ATPlite luminescence, 48 h; cells starved in 0.2% serum; 100% = growth in 10% serum; proliferation, % at 10 µM; 0.29% of 330,000 active; AID 2380;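 active = compounds whose signal lies at least 3.5 SD above the mean of all wells on their plate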;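 note: 0% = DMSO-treated cells in low-serum medium and 100% = 10% serum control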
DAGLB inhibitor = blocks human DAGLB lipase activity; 0.059% of 340,000 active; HEK293T DAGLB membrane lysate, EnzChek fluorogenic substrate; AID 504411; Q8NCG7; inhibition, % at 5.17 µM; in the data active = inhibition above about 34%;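 note: 0% = enzyme with vehicle and 100% = wells lacking enzyme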
Target sequence (Q8NCG7 whole entry, looked up): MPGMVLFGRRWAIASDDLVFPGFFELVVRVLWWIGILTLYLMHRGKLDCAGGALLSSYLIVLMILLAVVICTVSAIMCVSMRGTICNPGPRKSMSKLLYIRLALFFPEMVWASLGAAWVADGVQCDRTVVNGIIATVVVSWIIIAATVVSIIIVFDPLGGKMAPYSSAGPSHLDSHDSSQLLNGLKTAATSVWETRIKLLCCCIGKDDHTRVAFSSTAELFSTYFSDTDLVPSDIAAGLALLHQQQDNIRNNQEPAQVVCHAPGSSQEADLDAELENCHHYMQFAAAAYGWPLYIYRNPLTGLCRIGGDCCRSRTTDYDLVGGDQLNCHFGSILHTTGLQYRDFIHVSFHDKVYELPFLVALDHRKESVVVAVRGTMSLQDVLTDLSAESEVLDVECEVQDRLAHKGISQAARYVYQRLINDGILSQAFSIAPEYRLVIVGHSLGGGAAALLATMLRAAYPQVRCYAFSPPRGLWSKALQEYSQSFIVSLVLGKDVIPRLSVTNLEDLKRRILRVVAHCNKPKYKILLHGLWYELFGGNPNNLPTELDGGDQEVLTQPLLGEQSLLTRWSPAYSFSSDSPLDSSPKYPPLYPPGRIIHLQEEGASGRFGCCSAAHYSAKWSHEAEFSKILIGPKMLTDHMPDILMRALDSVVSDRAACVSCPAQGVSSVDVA
Active calls of the source: *; ? = inconclusive; . = no result shown; + = active, no number.

SMILES	V-ATPase pHluor	HDAC3 inhib	Rtt109 HAT inh	MIN6 prolif	DAGLB inhibitor
C[n+]1c2n(c3ccccc31)N=C(c1ccccc1)CS2	0	31*	-13	-6	0
COc1ccc([C@H]2CC(=O)C=C(c3cc(C=O)ccc3OC)C2)cc1	-7	4	18	-3	-5
O=c1[nH]c2ccccc2c2oc(CCl)nc12	-1	3	78*	-6	0
CCCCS(=O)(=O)c1sc2nc(C)cc(C)c2c1N	-7	-2	55*	-1	-1
CCOc1ccc(N2CC(O)Cn3c2nc2c3c(=O)n(CCCc3ccccc3)c(=O)n2C)cc1 (stereo not given)	-2	-9	7	-4	-2
O=C(NC1CCN(Cc2ccccc2)C1)c1cccc(S(=O)(=O)N2CCOCC2)c1 (stereo not given)	4	.	0	-5	3
Cc1ccc2sc(C)[n+](CCO)c2c1	1	11	104*	-4	2
Cc1ccc(S(=O)(=O)CC(=O)N2CCOCC2)cc1	4	-1	0	-3	-1
O=S(=O)(c1ccc(F)c(F)c1)N1CCN(CCc2ccccc2)CC1	9.6*	-2	1	-1	-5
Cc1ccc(S(=O)(=O)c2ccc(C)cc2)cc1	5	2	-9	0	0
O=S(=O)(Nc1cc(Sc2ncn[nH]2)c(O)c2ccccc12)c1ccccc1	-1	.	+	-5	.
O=C(OCc1nnc(-c2ccc([N+](=O)[O-])cc2)o1)c1ccc(F)c(S(=O)(=O)N2CCOCC2)c1	17*	.	-2	-1	3
O=C1c2ccccc2-c2c1cccc2C(=O)N1CCCCCC1	15*	3	10	0	3
O=C(O)c1ccc2c(=O)n(-c3ccc(F)cc3)c(=S)[nH]c2c1	13*	-11	5	1	2
C[C@]12CCC(=O)CC1=CCC1C3CC=C(C#N)[C@@]3(C)CC[C@@]12O (stereo not given in full)	71*	-4	-1	3	-3
COc1cc(CN2CCC(n3nccc3NC(=O)C3CC3)CC2)cc(OC)c1	0	-3	-7	-4	4
CC(C)(C)c1ccc(C(=O)NCC(=O)N/N=C/c2cccs2)cc1	-1	2	-1	-2	0
O=C(Nc1cccc2c1CCCC2)c1cc([N+](=O)[O-])ccc1Cl	9.7*	-5	5	-7	0
COc1ccc(C2CC(=O)N3CN(Cc4ccco4)CSC3=C2C#N)cc1 (stereo not given)	4	37*	5	-2	4
COc1ccc(/C=C/C(=O)Nc2ccc(NC(C)=O)cc2)cc1S(=O)(=O)N1CCOCC1	1	3	2	0	-1
O=C1NC(=S)S/C1=C\C=C\c1ccc([N+](=O)[O-])o1	54*	.	33	.	14
Cc1ccc(N(CC(=O)NC2CCCCC2)C(=O)Cn2nnc(-c3ccc(C)o3)n2)cc1	13*	9	13	1	-2
CCOC(=O)c1ccccc1NC(=O)[C@@H]1CCCN1C(=O)OC(C)(C)C	1	-5	-1	2	-4
O=C(C1CCCO1)N1CCN(Cc2c(O)ccc3ccccc23)CC1 (stereo not given)	1	-8	142*	-2	1
COc1ccc(C(=O)NCc2nnc(SCC(=O)c3ccccc3)o2)cc1	8	-3	-5	1	-1
SMILES	V-ATPase pHluor	HDAC3 inhib	Rtt109 HAT inh	MIN6 prolif	DAGLB inhibitor
Cc1nnc(SCc2cccc([N+](=O)[O-])c2)s1	0	-10	-8	-4	-1
CC[C@]1(c2ccccc2)C(=O)N(C(=O)OC)N1C(=O)OC	2	44*	-1	11	-3
Cc1noc(NS(=O)(=O)c2ccc(N/C=C/C(=O)c3cccnc3)cc2)c1C	-1	.	73*	0	4
C[C@H](CO)N1C[C@H](C)[C@@H](CN(C)Cc2ccccc2)Oc2c(NC(=O)c3ccncc3)cccc2C1=O	1	.	-4	-3	0
CC(C)NC(=O)c1cccc(NC(=O)CC2SC(N3CCCCC3)=NC2=O)c1 (stereo not given)	1	.	-2	-3	0
CCS(=O)(=O)C1=NN2C(=N)/C(=C\c3ccc(OC(=O)c4ccco4)c(Br)c3)C(=O)N=C2S1	.	39*	.	-4	.
CCC1CCc2c(c3ccccc3[nH]c2=O)O1 (stereo not given)	3	-6	-2	0	2
c1ccc(Cn2nnnc2C(c2ccccn2)N2CCOCC2)cc1 (stereo not given)	1	15	63*	-3	-4
CCc1nc(Cl)c(C#N)c2c1CCCC2	-3	-5	.	2	-3
CCOc1ccc(Oc2c(/C=N/NC(=O)COc3ccccc3OC)c(C)nn2-c2ccccc2)cc1	0	27*	0	-6	-6
NC(=O)C1=C[C@H](c2ccccc2)C[C@H](OCc2ccc(CO)cc2)O1	1	28*	-2	5	-2
CCC(C)c1c(O)nc(SCC(=O)c2ccccc2)[nH]c1=O (stereo not given)	1	33*	-142	-1	-3
COc1cc(C2NC(=O)C(C#N)=C(S)N2c2ccc(C)cc2)ccc1OC(C)C (stereo not given)	0	9	?	0	1
CCCC(=O)c1c[nH]c(C(=O)NCc2ccco2)c1	-3	?	1	2	-1
CO/N=C/c1c(C(=O)OC)nn(-c2ccccc2)c1Cl	-1	1	-7	0	-4
CCOC(=O)NC(O)C(=O)c1cccs1 (stereo not given)	1	1	-2	5.0*	0
COc1ccc2ccccc2c1C1CC(=O)N2CN(Cc3ccco3)CSC2=C1C#N (stereo not given)	1	44*	4	0	8
Cc1ccc(C)c(NC(=O)C(Sc2cccc[n+]2[O-])c2ccccc2)c1 (stereo not given)	6	-4	12	0	1
C=CCOc1ccc(C2OC34CCCCC3C(C#N)(C#N)C2(C#N)C(=N)O4)cc1 (stereo not given)	-2	-17	-317	2	2
Cc1c(C)c(C)c(S(=O)(=O)N2CCSCC2)c(C)c1C	20*	9	0	-1	-10
COC(=O)c1nc(NC(=O)c2cc(OC)c(OC)c(OC)c2)n[nH]1	0	39*	-4	4	6
Cc1ccc(CNc2nc(Cl)c(C#N)s2)cc1	15*	2	-3	4	2
O=C(CSc1ccc2nnc(-c3ccc(Cl)cc3)n2n1)N1CCCC1	14*	7	11	-5	0
CCOC(=O)CCCCC(=O)c1[nH]c(=O)[nH]c1CSc1nc(-c2ccccc2)c(C#N)c(=O)[nH]1	1	3	.	-2	4
COc1ccc(N2CCN(C(=O)c3ccc4c(c3)CCN4S(=O)(=O)c3ccccc3)CC2)cc1	3	5	2	-2	3
SMILES	V-ATPase pHluor	HDAC3 inhib	Rtt109 HAT inh	MIN6 prolif	DAGLB inhibitor
O=C(CN(c1ccc(F)cc1)S(=O)(=O)c1ccc2c(c1)OCCO2)NCc1ccccc1	-1	-3	-13	0	-2
Cn1c(=O)c2c([nH]c(=S)n2CCCc2ccccc2)n(C)c1=O	-1	41*	-4	-1	0
CC(=O)Nc1ccc(CN2CCCC(C(=O)c3ccc(C(F)(F)F)cc3)C2)cc1 (stereo not given)	2	-1	-7	1	2
O=C(Oc1ccc(Cl)cc1N1C(=O)CCC1=O)c1ccco1	2	34*	0	-1	0
COc1ccc(CN(Cc2ccc(C(=O)O)cc2)C(=S)Nc2cccc(C)c2)cc1OC	4	-1	15	-4	3
COc1cc(/C=N/Nc2ccc(S(N)(=O)=O)cc2[N+](=O)[O-])cc(OC)c1O	0	11	3	-5	32
COc1cc(C(=O)NCCCc2ccccc2)cc(OC)c1OC	-1	-4	-11	-2	0
